From PubChem BioAssay AID1159580 (chemical genetic matrix, 2015)
The campaign covered roughly 5,500 compounds. About 2,000 (36%) were called active. About 18% were inconclusive and are not listed. Rule as the data show it: active = normalized growth mostly below about 0.91 (no sharp cut-off); inconclusive = no clear call, values can overlap the other calls; inactive = mostly above about 0.92. This is one part of the list.

Assay: chemical genetic growth profiling, strain panel (AID 1159580);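 also: tested at 20 µM; growth read once vehicle control cultures reached saturation at 30 °C; 1 = growth at the plate median or of vehicle wells; lower values mean less growth of the strain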
Conditions: growth OD

Measured: normalized growth

CC1(C)C2CC(=O)[C@]3(C)C(CC[C@@]4(C)[C@H](c5ccoc5)OC(=O)[C@H]5O[C@]543)[C@@]2(C)C=C[C@@H]1O (some centres not stated)
inactive: S. cerevisiae deletion strains, locus YBR021W, strain FUR4, hits give low values 0.944 | S. cerevisiae deletion strains, locus YBR229C, strain ROT2, hits give low values 1.02 | S. cerevisiae deletion strains, locus YCL029C, strain bik1, hits give low values 1 | S. cerevisiae deletion strains, locus YDL035C, strain GPR1, hits give low values 1.02 | S. cerevisiae deletion strains, locus YDL074C, strain BRE1, hits give low values 1.01 | S. cerevisiae deletion strains, locus YDL101C, strain DUN1, hits give low values 0.994 | S. cerevisiae deletion strains, locus YDL134C, strain PPH21, hits give low values 0.982 | S. cerevisiae deletion strains, locus YDL185W, strain tfp1, hits give low values 1.01 | S. cerevisiae deletion strains, locus YDL192W, strain arf1, hits give low values 1.01 | S. cerevisiae deletion strains, locus YDR101C, strain arx1, hits give low values 0.993 | S. cerevisiae deletion strains, locus YDR150W, strain NUM1, hits give low values 1.01 | S. cerevisiae deletion strains, locus YDR162C, strain NBP2, hits give low values 1.01 | S. cerevisiae deletion strains, locus YDR318W, strain mcm21, hits give low values 0.99 | S. cerevisiae deletion strains, locus YDR388W, hits give low values 1.01 | S. cerevisiae deletion strains, locus YDR502C, strain sam2, hits give low values 0.967 | S. cerevisiae deletion strains, locus YEL061C, strain CIN8, hits give low values 1.01 | S. cerevisiae deletion strains, locus YER110C, hits give low values 0.986 | S. cerevisiae deletion strains, locus YER155C, strain BEM2, hits give low values 1.01 | S. cerevisiae deletion strains, locus YER167W, strain BCK2, hits give low values 1.02 | S. cerevisiae deletion strains, locus YGL078C, strain dbp3, hits give low values 0.981 | S. cerevisiae deletion strains, locus YGL086W, strain mad1, hits give low values 0.989 | S. cerevisiae deletion strains, locus YGL248W, strain PDE1, hits give low values 0.998 | S. cerevisiae deletion strains, locus YGR135W, strain pre9, hits give low values 0.931 | S. cerevisiae deletion strains, locus YGR252W, strain gcn5, hits give low values 0.844 | S. cerevisiae deletion strains, locus YHR030C, strain SLT2, hits give low values 1.02 | S. cerevisiae deletion strains, locus YHR079C, strain IRE1 (second series), hits give low values 0.99 | S. cerevisiae deletion strains, locus YHR094C, strain hxt1, hits give low values 0.999 | S. cerevisiae deletion strains, locus YHR129C, strain ARP1, hits give low values 1.01 | S. cerevisiae deletion strains, locus YHR200W, strain rpn10, hits give low values 0.975 | S. cerevisiae deletion strains, locus YIL066C, strain RNR3, hits give low values 1.04 | S. cerevisiae deletion strains, locus YIL073C, strain SPO22, hits give low values 1.02 | S. cerevisiae deletion strains, locus YIL125W, strain kgd1, hits give low values 0.995 | S. cerevisiae deletion strains, locus YIR030C, strain dcg1, hits give low values 0.996 | S. cerevisiae deletion strains, locus YJL095W, strain BCK1, hits give low values 1 | S. cerevisiae deletion strains, locus YJL134W, strain LCB3, hits give low values 1.01 | S. cerevisiae deletion strains, locus YJL168C, strain set2, hits give low values 0.993 | S. cerevisiae deletion strains, locus YJL187C, strain SWE1 (second series), hits give low values 0.981 | S. cerevisiae deletion strains, locus YJR043C, strain POL32, hits give low values 1.03 | S. cerevisiae deletion strains, locus YKL009W, strain mrt4, hits give low values 0.988 | S. cerevisiae deletion strains, locus YKL068W, hits give low values 1.01 | S. cerevisiae deletion strains, locus YKL085W, strain MDH1 (second series), hits give low values 1.01 | S. cerevisiae deletion strains, locus YKL085W, strain MDH1, hits give low values 1.01 | S. cerevisiae deletion strains, locus YKR001C, strain vps1, hits give low values 1 | S. cerevisiae deletion strains, locus YLR039C, strain RIC1, hits give low values 1.18 | S. cerevisiae deletion strains, locus YLR058C, strain SHM2, hits give low values 0.996 | S. cerevisiae deletion strains, locus YLR102C, strain apc9, hits give low values 1 | S. cerevisiae deletion strains, locus YLR262C, strain YPT6, hits give low values 1.16 | S. cerevisiae deletion strains, locus YLR268W, strain sec22, hits give low values 1 | S. cerevisiae deletion strains, locus YLR330W, strain CHS5, hits give low values 1 | S. cerevisiae deletion strains, locus YLR371W, strain rom2, hits give low values 1.01 | S. cerevisiae deletion strains, locus YLR418C, strain cdc73, hits give low values 0.936 | S. cerevisiae deletion strains, locus YML016C, strain PPZ1, hits give low values 1.03 | S. cerevisiae deletion strains, locus YML032C, strain rad52, hits give low values 0.998 | S. cerevisiae deletion strains, locus YML124C, strain tub3, hits give low values 0.995 | S. cerevisiae deletion strains, locus YMR078C, strain ctf18, hits give low values 0.998 | S. cerevisiae deletion strains, locus YMR223W, strain ubp8, hits give low values 0.97 | S. cerevisiae deletion strains, locus YMR263W, strain SAP30, hits give low values 0.986 | S. cerevisiae deletion strains, locus YMR307W, strain GAS1, hits give low values 1.1 | S. cerevisiae deletion strains, locus YNL067W, strain RPL9B, hits give low values 0.97 | S. cerevisiae deletion strains, locus YNL128W, strain TEP1, hits give low values 1.02 | S. cerevisiae deletion strains, locus YNL233W, strain BNI4, hits give low values 0.975 | S. cerevisiae deletion strains, locus YNL250W, strain rad50, hits give low values 0.986 | S. cerevisiae deletion strains, locus YNL271C, strain bni1, hits give low values 1 | S. cerevisiae deletion strains, locus YNL298W, strain CLA4, hits give low values 1.01 | S. cerevisiae deletion strains, locus YNL307C, strain MCK1, hits give low values 1 | S. cerevisiae deletion strains, locus YNL322C, strain KRE1, hits give low values 1.01 | S. cerevisiae deletion strains, locus YNR052C, strain pop2, hits give low values 0.967 | S. cerevisiae deletion strains, locus YOL012C, strain htz1 1.21 | S. cerevisiae deletion strains, locus YOL147C, strain pex11, hits give low values 0.993 | S. cerevisiae deletion strains, locus YOR061W, strain CKA2, hits give low values 1.02 | S. cerevisiae deletion strains, locus YOR069W, strain VPS5, hits give low values 1 | S. cerevisiae deletion strains, locus YOR136W, strain idh2, hits give low values 0.985 | S. cerevisiae deletion strains, locus YOR144C, strain elg1, hits give low values 1 | S. cerevisiae deletion strains, locus YOR184W, strain ser1, hits give low values 0.993 | S. cerevisiae deletion strains, locus YOR316C, strain cot1, hits give low values 1.01 | S. cerevisiae deletion strains, locus YPL241C, strain CIN2, hits give low values 1.01 | S. cerevisiae deletion strains, locus YPR119W, strain clb2, hits give low values 0.997 | S. cerevisiae deletion strains, locus YPR141C, strain kar3, hits give low values 1.01 | S. cerevisiae deletion strains, locus YPR163C, strain tif3, hits give low values 0.987 | S. cerevisiae deletion strains, locus YPR167C, strain met16, hits give low values 0.985 | S. cerevisiae deletion strains, strain wtn01, hits give low values 0.998 | S. cerevisiae strains, strain wild type, hits give low values 1.01
